Consider eleven compounds from PubChem BioAssay AID1508619 (National Center for Advancing Translational Sciences (NCATS), 2020).

Structures are written as SMILES. Results filed as inconclusive are left out. Where a call stands in place of a potency, no number is given. Calls of active or inactive are those of the source. Calls follow the shape of the dose curve; as a rule, active = well fitted inhibition curve with a large enough effect; inconclusive = small, poorly fitted or top-dose-only effect; inactive = no such curve, though single readings can be large or run the other way.
Potency is read from the fitted curve at half-maximal effect.

The experiment is described as follows: Counterscreen qHTS for Identification of Calcium Integrin Binding Protein 1 (CIB1) Competitor. The settings on record: series mostly up to 114 µM. In outline: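 Counterscreen FP assay: CIB1-GST 1 uM in 5 mM HEPES pH 7.4, 125 mM NaCl, 5 mM CaCl2, 0.01% Tween20, with compounds up to 114 uM for 15 min, then 100 nM FITC-labelled scrambled peptide, 15 min, polarization read ex 480/em 540.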
`CC1(C)OB(c2ccc(O)c3ncc(N4CCNCC4)cc23)OC1(C)C`: the Potency was 20 µM (active).
As to `CCCC1CCN(C(=O)COC(=O)c2ccc(S(C)(=O)=O)c([N+](=O)[O-])c2)CC1`, the Potency entry was “inactive”.
As for `C=C(CC)C(=O)c1ccc(OCC(=O)O)c(Cl)c1Cl`, the entry is “inactive”.
On to `CC(O)c1ccc(-c2ccc3ncnc(N4CCOCC4)c3c2)o1` (stereo unspecified), for which the Potency result is “inactive”.
`CC(C)(O)CCc1ccc(OCc2cc(-c3cccc(OC(F)F)c3)c3ncccc3c2)cc1`: the Potency result is “inactive”.
In the case of `Cc1ccc(S(=O)(=O)Nc2cnccc2C(=O)Nc2ccc(-c3nn[nH]n3)cc2)cc1`, the Potency entry was “inactive”.
Under `CO[C@@H]1C(N(C)C(=O)c2ccccc2)C[C@H]2O[C@]1(C)n1c3ccccc3c3c4c(c5c6ccccc6n2c5c31)C(=O)NC4=O` (stereo partly specified) stands 22.4 µM (active); under `O=S(=O)(Nc1nccs1)c1ccc(Nc2nc(-c3ccccc3)cs2)cc1`, 50.1 µM (active); under `NC(=O)c1ccc(O)c2ncccc12`, “inactive”.
Under `COC(=O)c1ccc2c(c1)S(=O)(=O)N=C2Sc1cc(C)ccc1C` stands “inactive”.
As to `Cc1ccc(C(=O)Nc2ccc(S(=O)(=O)O)c3cc(S(=O)(=O)O)cc(S(=O)(=O)O)c23)cc1NC(=O)c1cccc(NC(=O)Nc2cccc(C(=O)Nc3cc(C(=O)Nc4ccc(S(=O)(=O)O)c5cc(S(=O)(=O)O)cc(S(=O)(=O)O)c45)ccc3C)c2)c1`, the Potency entry was “inactive”.
